According to a collection of fitness landscapes (doi:10.1016/j.celrep.2020.107928):
Over roughly 81,000 sequences, “one-hybrid fitness for binding NBS DNA” has its median near -0.1; the highest 2% begin near 0.36. What follows is part of a selection rich in the highest values, with near analogues and random picks from the rest.

B1: Caulobacter ParB omega fusion; a variant is named by its letters at X, in order, B8GW30 (parent)
chain: MESVVVGEPGMSEGRRGLGRGLSALLGEVDAAPAQAPGEQLGGSREAPIEILQRNPDQPRRTFREEDLEDLSNSIREKGVLQPILVRPSPDTAGEYQIVAGERAWRAAQRAGLKTVPIMVRELDDLAVLEIGIIENVQRADLNVLEEALSYKVLMEKFERTQENIAQTIGKSXSHVANXMRLLXLPDEVQSYLVSGELTAXHARAIAAAADPVALAKQIIEGGLSVRETEALARKAPNLSAGKSKGGRPPRVKDTDTQALESDLSSVLGLDVSIDHRGSTGTLTITYATLEQLDDLCNRLTRGI

Variants of: B1
Assay: one-hybrid fitness for binding NBS DNA (the Noc-binding site; scaled: cognate 1, non-cognate 0); higher = stronger binding
Settings: with NBS DNA site
Procedure, shortened: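 Fitness is the rescaled log change in variant-to-wild-type read ratio, measured by Illumina sequencing of plasmids before and after bacterial one-hybrid selection. The scale puts cognate at 1 and non-cognate at 0. Selection of Caulobacter ParB libraries, four specificity codons randomised, took place in E. coli USO with a HIS3 reporter, site 19 bp from the promoter, over 48 hours at 37°C on M9-minus-histidine with 0.1 mM IPTG and 5 mM 3-AT.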

Row | Variant | one-hybrid fitness for binding NBS DNA
1 | VHWG | ≤ 0.2
2 | DTCT | ≤ 0.2
3 | VLPC | ≤ 0.2
4 | GGCG | ≤ 0.2
5 | PDVF | ≤ 0.2
6 | YPIT | ≤ 0.2
7 | SGYG | ≤ 0.2
8 | SCFT | ≤ 0.2
9 | METY | ≤ 0.2
10 | RRMH | 0.403
11 | RRMP | ≤ 0.2
12 | RRMD | ≤ 0.2
13 | RRMS | 0.628
14 | RRMN | 0.245
15 | RCMH | ≤ 0.2
16 | TKWD | ≤ 0.2
17 | AEDA | ≤ 0.2
18 | APCN | ≤ 0.2
19 | YRRI | ≤ 0.2
20 | AVHL | ≤ 0.2
21 | TDRM | ≤ 0.2
22 | TYEH | ≤ 0.2
23 | HSVS | ≤ 0.2
24 | ARTM | ≤ 0.2
25 | HHLA | ≤ 0.2
26 | QTMP | ≤ 0.2

Row | Variant | one-hybrid fitness for binding NBS DNA
27 | QYMN | ≤ 0.2
28 | QYMP | ≤ 0.2
29 | QYMH | ≤ 0.2
30 | QMMF | ≤ 0.2
31 | QMMS | 0.333
32 | QYMY | 0.453
33 | QYMS | 0.314
34 | QTMT | 0.551
35 | QTMD | ≤ 0.2
36 | QYMT | 0.416
37 | QMMT | 0.378
38 | CSAE | ≤ 0.2
39 | YFMR | ≤ 0.2
40 | TNFF | ≤ 0.2
41 | AHDA | ≤ 0.2
42 | FHFL | ≤ 0.2
43 | CNVL | ≤ 0.2
44 | HYMT | ≤ 0.2
45 | QSMT | 0.368
46 | QIMT | 0.219
47 | QPMT | ≤ 0.2
48 | QCMT | 0.477
49 | QAMT | 0.346
50 | QKMY | 0.224
51 | QLMT | 0.34
52 | QRMC | 0.333

Row | Variant | one-hybrid fitness for binding NBS DNA
53 | QRMT | 0.729
54 | QKMT | 0.424
55 | QRMG | 0.329
56 | QKMN | ≤ 0.2
57 | QLVV | ≤ 0.2
58 | KKDV | ≤ 0.2
59 | RLWA | ≤ 0.2
60 | WGTT | ≤ 0.2
61 | PARD | ≤ 0.2
62 | RCAQ | ≤ 0.2
63 | FSIR | ≤ 0.2
64 | RTFP | ≤ 0.2
65 | RTAT | 0.499
66 | RTFT | 0.417
67 | RTAF | ≤ 0.2
68 | RTFH | ≤ 0.2
69 | RTAQ | ≤ 0.2
70 | YRWR | ≤ 0.2
71 | QYAW | ≤ 0.2
72 | CWPD | ≤ 0.2
73 | IVKR | ≤ 0.2
74 | TREN | ≤ 0.2
75 | RVKH | 0.321
76 | RVKN | 0.203
77 | RVKP | ≤ 0.2
78 | RVKT | 0.652

Row | Variant | one-hybrid fitness for binding NBS DNA
79 | RVKR | 0.665
80 | RVKS | 0.578
81 | RVVR | 0.3
82 | RVKD | ≤ 0.2
83 | RVVT | 0.261
84 | DVAM | ≤ 0.2
85 | FLSS | ≤ 0.2
86 | SKYT | ≤ 0.2
87 | PHGE | ≤ 0.2
88 | KVPL | ≤ 0.2
89 | QVKQ | 0.241
90 | QVKD | ≤ 0.2
91 | QVKP | ≤ 0.2
92 | QVKS | 0.49
93 | QVYY | ≤ 0.2
94 | QVVT | 0.248
95 | QVKT | 0.564
96 | QVKN | ≤ 0.2
97 | QVKM | 0.229
98 | QVKH | 0.38
99 | QVVY | ≤ 0.2
100 | QVKY | 0.383
101 | MVLL | ≤ 0.2
102 | KYVG | ≤ 0.2
103 | NCLS | ≤ 0.2
104 | FLLI | ≤ 0.2

Row | Variant | one-hybrid fitness for binding NBS DNA
105 | SFTN | ≤ 0.2
106 | QSWH | ≤ 0.2
107 | PPWR | ≤ 0.2
108 | RQTH | ≤ 0.2
109 | RQTN | ≤ 0.2
110 | RQTS | 0.436
111 | RQTR | 0.497
112 | RQTP | ≤ 0.2
113 | RQTD | ≤ 0.2
114 | RQTT | 0.487
115 | RQTQ | ≤ 0.2
116 | RQTM | ≤ 0.2
117 | KQNL | ≤ 0.2
118 | SITL | ≤ 0.2
119 | CLCV | ≤ 0.2
120 | LGTW | ≤ 0.2
121 | DDVR | ≤ 0.2
122 | LTIS | ≤ 0.2
123 | VYRA | ≤ 0.2
124 | IHWG | ≤ 0.2
125 | RKQT | 0.606
126 | RKCQ | ≤ 0.2
127 | RPLT | ≤ 0.2
128 | RSLT | 0.292
129 | RKRG | 0.238
130 | RKQH | ≤ 0.2

Row | Variant | one-hybrid fitness for binding NBS DNA
131 | RCLT | 0.436
132 | RKRT | 0.676
133 | RKRQ | 0.246
134 | RKCT | 0.583
135 | RKCM | ≤ 0.2
136 | RKQP | ≤ 0.2
137 | YFSE | ≤ 0.2
138 | GPRA | ≤ 0.2
139 | PFTR | ≤ 0.2
140 | YKRA | ≤ 0.2
141 | NSHG | ≤ 0.2
142 | NIIS | ≤ 0.2
143 | GQRS | ≤ 0.2
144 | NYVI | ≤ 0.2
145 | EAFS | ≤ 0.2
146 | LCHL | ≤ 0.2
147 | RKNT | 0.698
148 | RIWT | 0.279
149 | RKNQ | ≤ 0.2
150 | RTLP | ≤ 0.2
151 | RKWT | 0.456
152 | RTLY | ≤ 0.2
153 | RKNG | ≤ 0.2
154 | RKGM | 0.218
